Common to all, as to experiment: NCI-60 one-dose screen, 48 h (100 = growth as untreated, 0 = no growth, -100 = all killed)
One assay deals with T-47D breast. As to conditions: 10 µM.
The test system of the next assay is BT-549 breast. The conditions noted are these: 10 µM.
For another assay, the system named is MDA-MB-435 melanoma. The conditions noted are these: 10 µM.
The test system of another assay is SW-620 colon. As to conditions: 10 µM.
For a further assay, the system named is MCF7 breast. The conditions noted are these: 10 µM unless noted.
In the next assay the test system is HCT-116 colon. The conditions noted are these: 10 µM.
For the next assay, the system named is HCC-2998 colon. The conditions noted are these: 10 µM.
In a further assay the test system is KM12 colon. As to conditions: 10 µM.

The panel holds about 83,000 compounds, 20% with a hit somewhere; the sample as a whole holds those more often.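 The endpoint reported here, percent growth, reads 100 for growth as untreated, 0 for no net growth and -100 for all cells dead.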 Unmarked numbers belong to inactive results. Calls of active or inactive are those of the source. Rule for the calls: active = growth percent below 10; inactive = the rest.

As to `O=c1[nH]cc(Cl)cc1O`, the growth in the assay on T-47D breast was 70.5%; in the assay on BT-549 breast, 90.6%; with MDA-MB-435 melanoma it was 76.4%; with SW-620 colon, 98.6%; with MCF7 breast, 91.2%; in the assay on HCT-116 colon, 94.3%. In addition, the growth with HCC-2998 colon is 96.9%; in the assay on KM12 colon, 57.7%.
For `COC(=O)/C=C/C(=O)NC(N)=O`, the growth in the assay with T-47D breast is 95.3%; with BT-549 breast it was 99.4%; in the assay with MDA-MB-435 melanoma, 99%; in the assay on SW-620 colon, 103%; in the assay on MCF7 breast, 94.8%; in the assay on HCT-116 colon, 103%. The growth with HCC-2998 colon is 122%; in the assay with KM12 colon, 102%.
Consider `Nc1ccccc1C(=O)Nc1ccc(Cl)cc1Cl`, for which the growth in the assay with T-47D breast was 88%; with BT-549 breast, 99.2%; in the assay with MDA-MB-435 melanoma it was 107%; in the assay with SW-620 colon, 85.9%; in the assay with MCF7 breast, 65.5%; with HCT-116 colon, 59.9%. Also, the growth with HCC-2998 colon was 103%; in the assay on KM12 colon it was 91%.
Turning to `O=C(Nc1ccccc1C(=O)NCC1CC1)c1cccs1`, the growth was 106% in the assay on T-47D breast; 99.9% in the assay on BT-549 breast; 105% in the assay on MDA-MB-435 melanoma; 109% in the assay with SW-620 colon; 106% with MCF7 breast; 93.7% in the assay on HCT-116 colon. Moreover, the growth is 103% in the assay with HCC-2998 colon and 107% in the assay on KM12 colon.
Turning to `CC1CCC(C(=O)O)N1` (configuration not stated), the growth was 86.4% with T-47D breast; 102% with BT-549 breast; 111% in the assay with MDA-MB-435 melanoma; 113% in the assay on SW-620 colon; 95% in the assay on MCF7 breast; 102% with HCT-116 colon. The growth with HCC-2998 colon is 97.8%; in the assay with KM12 colon it was 106%.
As for `CCCNC(=O)c1ccc(S(N)(=O)=O)cc1`, the growth in the assay on T-47D breast was 96%; in the assay with BT-549 breast it was 120%; in the assay with MDA-MB-435 melanoma, 117%; in the assay on SW-620 colon it was 94.5%; in the assay on MCF7 breast, 95%; in the assay with HCT-116 colon it was 96.4%. Further, the values for the growth in the assay with HCC-2998 colon and in the assay on KM12 colon were 100% and 106%, respectively.
Take `O=P(O)(O)OCC(O)CO` (configuration not stated): the growth with T-47D breast was 100%; in the assay with BT-549 breast, 102%; with MDA-MB-435 melanoma, 109%; in the assay on SW-620 colon it was 107%; in the assay on MCF7 breast it was 95.6%; in the assay with HCT-116 colon it was 102%. Moreover, the growth in the assay with HCC-2998 colon was 107%; with KM12 colon, 105%.
For the molecule `COc1ccc(C)cc1OC`, the growth in the assay with T-47D breast is 107%; with BT-549 breast, 114%; in the assay on MDA-MB-435 melanoma it was 108%; with SW-620 colon, 107%; in the assay on MCF7 breast, 102%; with HCT-116 colon it was 105%. The values for the growth in the assay with HCC-2998 colon and with KM12 colon were 100% and 105%, respectively.
With `O=C(CCl)Nc1ccc2c(c1)C(=O)c1ccc(NC(=O)CCl)cc1C2=O`, the growth was -48.7% (active) in the assay with T-47D breast; -91% (active) with BT-549 breast; -71.6% (active) in the assay on MDA-MB-435 melanoma; -61.7% (active) in the assay with SW-620 colon; -60.7% (active) in the assay on MCF7 breast; -79.8% (active) in the assay on HCT-116 colon. For the same molecule, the growth is -77.8% (active) in the assay on HCC-2998 colon and -72.2% (active) with KM12 colon.
For `Nc1nc(N)c2cc(S(=O)(=O)c3cccc(C(F)(F)F)c3)ccc2n1`, the growth was 74.1% in the assay with T-47D breast; 76.8% with BT-549 breast; 31.7% with MDA-MB-435 melanoma; 25.4% in the assay on SW-620 colon; 43.1% in the assay with MCF7 breast; 15.6% in the assay with HCT-116 colon. For the same molecule, the growth was 37.4% in the assay on HCC-2998 colon and 53.1% in the assay with KM12 colon.
Regarding `O=C(NC1CCCCC1)OCc1c(COC(=O)NC2CCCCC2)c(-c2ccc(Cl)c(Cl)c2)n2c1CCC2`, the growth is 20.8% in the assay with T-47D breast; 53.7% with BT-549 breast; 56.3% in the assay with MDA-MB-435 melanoma; 32.6% in the assay with SW-620 colon; 27.4% in the assay with MCF7 breast; 15.5% in the assay on HCT-116 colon. Besides, the growth in the assay with HCC-2998 colon was 30.5%; in the assay on KM12 colon, 56.3%.
For `C=C[Si](OC(C)=O)(OC(C)=O)OC(C)=O`, the growth in the assay on T-47D breast was 93.6%; with BT-549 breast, 95.9%; in the assay on MDA-MB-435 melanoma, 99.6%; in the assay with SW-620 colon, 101%; in the assay on MCF7 breast, 92.9%; in the assay on HCT-116 colon, 100%. The growth in the assay with HCC-2998 colon is 103%; in the assay with KM12 colon it was 104%.
In the case of `C#CC(C(C)C)N(CCO)CCCC` (configuration not stated), the growth is 100% with T-47D breast; 112% in the assay with BT-549 breast; 98.6% in the assay on MDA-MB-435 melanoma; 107% with SW-620 colon; 93.9% in the assay with MCF7 breast; 104% in the assay on HCT-116 colon. The figures for the growth with HCC-2998 colon and in the assay on KM12 colon were 111% and 109%, respectively.
As for `O=C(O)c1cc([N+](=O)[O-])ccc1Cl`, the growth was 99.6% in the assay with T-47D breast; 97.1% in the assay on BT-549 breast; 107% in the assay with MDA-MB-435 melanoma; 98.5% in the assay with SW-620 colon; 88% in the assay on MCF7 breast; 102% in the assay on HCT-116 colon. For the same molecule, the figures for the growth in the assay with HCC-2998 colon and in the assay with KM12 colon were 97% and 95%, respectively.
As to `CC(=O)Nc1c(C)cc(C)cc1C`, the growth was 98.2% with T-47D breast; 105% with BT-549 breast; 102% in the assay on MDA-MB-435 melanoma; 106% with SW-620 colon; 96.5% with MCF7 breast; 102% with HCT-116 colon. For the same molecule, the growth with HCC-2998 colon was 104%; with KM12 colon it was 103%.
Turning to `COC(=O)Nc1cccc(Cl)c1OC`, the growth in the assay on T-47D breast was 104%; in the assay on BT-549 breast it was 111%; in the assay with MDA-MB-435 melanoma, 101%; in the assay on SW-620 colon it was 71.7%; in the assay with MCF7 breast, 104%; in the assay on HCT-116 colon, 107%. Further, the growth in the assay with HCC-2998 colon is 104%; in the assay with KM12 colon it was 111%.
Turning to `NC(=O)c1ccc(N=C(N)N=C(N)N)cc1`, the growth with T-47D breast was 95.7%; with BT-549 breast it was 108%; with MDA-MB-435 melanoma, 85%; in the assay with SW-620 colon, 104%; in the assay on MCF7 breast, 92.7%; with HCT-116 colon, 105%. Moreover, the figures for the growth in the assay on HCC-2998 colon and in the assay with KM12 colon were 97.7% and 99.3%, respectively.
Take `Cc1cc(N)c(S(=O)(=O)O)c(N)c1`: the growth in the assay with T-47D breast is 89.7%; in the assay with BT-549 breast, 57.8%; in the assay with MDA-MB-435 melanoma, 101%; with SW-620 colon it was 90.8%; in the assay on MCF7 breast, 105%; with HCT-116 colon it was 91.9%. For the same molecule, the growth in the assay on HCC-2998 colon is 86.3%; with KM12 colon, 107%.
For the molecule `Cc1ccc(S(=O)(=O)O)c(C)c1`, the growth was 92.5% in the assay on T-47D breast; 109% in the assay with BT-549 breast; 107% in the assay on MDA-MB-435 melanoma; 98.8% in the assay on SW-620 colon; 95.3% in the assay with MCF7 breast; 101% with HCT-116 colon. For the same molecule, the growth was 107% in the assay with HCC-2998 colon and 109% in the assay on KM12 colon.
For `NCCC(=O)c1ccc(Cl)cc1`, the growth with T-47D breast was 91.4%; in the assay with BT-549 breast, 109%; with MDA-MB-435 melanoma, 110%; with SW-620 colon, 102%; in the assay on MCF7 breast, 110%; in the assay on HCT-116 colon, 102%. Moreover, the growth in the assay on HCC-2998 colon is 97.6%; in the assay with KM12 colon it was 98.1%.
Turning to `O=C(CC(=O)c1ccccc1O)c1ccccc1`, the growth was 79.7% in the assay with T-47D breast; 77.5% in the assay on BT-549 breast; 102% with MDA-MB-435 melanoma; 86.4% in the assay on SW-620 colon; 76.4% in the assay with MCF7 breast; 76.6% with HCT-116 colon. Further, the values for the growth in the assay on HCC-2998 colon and with KM12 colon were 107% and 92.8%, respectively.
For the molecule `CCOC(=O)c1cc2cccc(OC)c2oc1=O`, the growth was 106% in the assay with T-47D breast; 88.6% in the assay on BT-549 breast; 110% with MDA-MB-435 melanoma; 111% with SW-620 colon; 105% with MCF7 breast; 101% in the assay with HCT-116 colon. For the same molecule, the growth in the assay with HCC-2998 colon is 108%; in the assay on KM12 colon it was 113%.
On to `Nc1nc(N)c(N=Nc2ccc(C(=O)O)cc2)c(N)n1`, for which the growth in the assay on T-47D breast is 100%; in the assay with BT-549 breast, 97%; with MDA-MB-435 melanoma it was 103%; with SW-620 colon, 90.8%; with MCF7 breast, 104%; in the assay on HCT-116 colon it was 95.4%. In addition, the growth in the assay with HCC-2998 colon is 100%; in the assay with KM12 colon, 115%.
As to `Cc1c(O)cccc1O`, the growth is 98.2% in the assay on T-47D breast; 77.1% with BT-549 breast; 94.9% in the assay on MDA-MB-435 melanoma; 99.5% with SW-620 colon; 104% in the assay on MCF7 breast; 103% in the assay on HCT-116 colon. The values for the growth in the assay on HCC-2998 colon and with KM12 colon were 102% and 118%, respectively.

The values above are taken from PubChem BioAssay (NCI).
